Results on five compounds are retold here after PubChem BioAssay.

Assay [1] in a line: reducers of endogenous Her2 protein level, primary screen, SKBR3 breast tumor cells, AlphaScreen, ATP viability (AID 461;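 active means Her2 level under about 52% in both replicate screens, with viability over 70% of control, limit read from the data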;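 on Her2 level: lower value means less Her2 protein in the cells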;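 on viability: percent of carrier control wells set as 100% viability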). The following applies: 18-24 h, measured here: SKBR3 viability, ATP luminescence, at 10 µM. (In general: In Alpha technology, singlet oxygen from a donor bead excites a nearby acceptor bead.)
The target of assay [2] is Receptor tyrosine-protein kinase erbB-2 (Homo sapiens) (UniProt P04626). The assay is described as above. The following applies: 18-24 h, at 10 µM, stronger effect = lower value.
Sequence of Receptor tyrosine-protein kinase erbB-2 (Homo sapiens) (P04626 whole entry, looked up): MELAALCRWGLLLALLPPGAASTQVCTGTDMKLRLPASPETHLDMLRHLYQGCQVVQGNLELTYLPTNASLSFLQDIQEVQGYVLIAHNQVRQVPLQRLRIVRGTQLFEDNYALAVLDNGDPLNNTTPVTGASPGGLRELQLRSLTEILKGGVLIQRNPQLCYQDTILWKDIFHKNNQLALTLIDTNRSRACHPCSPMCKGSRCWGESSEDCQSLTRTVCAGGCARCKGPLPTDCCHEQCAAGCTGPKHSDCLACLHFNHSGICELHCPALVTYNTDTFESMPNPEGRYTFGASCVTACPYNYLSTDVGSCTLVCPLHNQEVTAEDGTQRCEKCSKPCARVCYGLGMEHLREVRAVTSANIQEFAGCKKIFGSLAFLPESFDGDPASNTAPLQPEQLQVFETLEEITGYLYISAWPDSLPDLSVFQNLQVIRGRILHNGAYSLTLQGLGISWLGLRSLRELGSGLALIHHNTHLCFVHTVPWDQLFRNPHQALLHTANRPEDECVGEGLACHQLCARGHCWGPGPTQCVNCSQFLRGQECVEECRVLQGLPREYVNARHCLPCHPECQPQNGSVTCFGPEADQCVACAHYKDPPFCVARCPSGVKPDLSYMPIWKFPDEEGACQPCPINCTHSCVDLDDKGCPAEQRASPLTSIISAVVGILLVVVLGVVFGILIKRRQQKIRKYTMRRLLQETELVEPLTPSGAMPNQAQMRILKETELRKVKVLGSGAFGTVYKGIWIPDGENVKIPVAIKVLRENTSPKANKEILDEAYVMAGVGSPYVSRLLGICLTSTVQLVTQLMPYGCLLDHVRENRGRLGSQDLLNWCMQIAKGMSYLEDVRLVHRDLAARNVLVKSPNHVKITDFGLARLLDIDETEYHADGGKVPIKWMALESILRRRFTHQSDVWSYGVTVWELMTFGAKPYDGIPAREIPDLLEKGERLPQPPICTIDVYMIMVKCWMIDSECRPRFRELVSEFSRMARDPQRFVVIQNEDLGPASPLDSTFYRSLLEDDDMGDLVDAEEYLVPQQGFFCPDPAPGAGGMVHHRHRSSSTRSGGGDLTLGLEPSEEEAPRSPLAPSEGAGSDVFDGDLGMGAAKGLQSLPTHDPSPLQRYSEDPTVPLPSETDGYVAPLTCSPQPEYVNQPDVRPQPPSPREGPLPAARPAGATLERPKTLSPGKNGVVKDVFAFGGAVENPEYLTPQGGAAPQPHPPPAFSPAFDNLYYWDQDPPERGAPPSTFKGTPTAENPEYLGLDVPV
Assay [3] in a line: SK-BR-3 cell growth inhibitors, pilot screen, 24 h, human (AID 572;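 active means viability at or below 10% of carrier control in both of two separate runs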;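 further: compound exposure lasted between 18 and 24 h rather than exactly 24 h; 100% = carrier-treated control wells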). The following applies: SK-BR-3 viability, CellTiter-Glo luminescence, at 10 µM, stronger effect = lower value. In general terms: ATP-based viability assays read luminescence as a measure of living cells.
Assay [4] is described as follows: HUVEC growth inhibition – cell-based, human, primary screen (AID 575;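 active means viability at or below 30% in both replicate assays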;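 further: 100% = median of untreated cell wells with 0.1% DMSO on each plate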). The following applies: HUVEC proliferation, CellTiter-Glo luminescence, 72 h; at 10 µM; stronger effect = lower value.
The nature of assay [5]: growth inhibitors of H69AR lung tumor, primary screen, human, duplicate replicates (AID 580;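 active means viability at or under a set limit in both replicates, limit being median viability minus 3 SD, cut at about 48% in these data, passing the limit was not always enough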;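 further: 100% = mean luminescence of untreated wells and 0% = no signal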). The following applies: H69AR lung tumor cells viability, ATP luminescence, 72 h; at 10 µM; stronger effect = lower value.
Assay [6] in a line: reversal of MRP1-mediated doxorubicin resistance, pilot screen, H69AR cells, doxorubicin co-treatment (AID 601;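 active means viability loss from added drug above about 55%, and viability with drug at most 40%, in both replicates, limit read from the data, passing the limit was not always enough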). The following applies: CellTiter-Glo, 72 h, at 10 µM; for differential viability (reversal): stronger effect = higher value.
Assay [7] can be described thus: 384-well plate pilot, post-Golgi transport modulator project, inhibition of yeast transport mutant growth (AID 636; in the data active means inhibition above about 31%). The following applies: absorbance 615 nm, about 18 h, stronger effect = higher value.
Assay [8] can be described thus: growth suppression of yeast trafficking mutant, preliminary HTS, modulators of trafficking downstream of Golgi apparatus project, 1536-format plate, OD 615 nm (AID 637; in the data active means inhibition above about 30%). The following applies: yeast transport mutant growth, absorbance 615 nm, 18 h; stronger effect = higher value.
Assay [9] is described as follows: OD615 S. cerevisiae growth inhibition, permissive medium, pilot counter-assay, permissive growth control for S. cerevisiae lifespan shortening project (AID 705;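 active means growth inhibition above 25% in both replicates, a cutoff set 3 SD above the mean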). The following applies: OD615, 24 h, at 10 µM, stronger effect = higher value.
Assay [10] can be described thus: Restrictive medium S. cerevisiae growth inhibition, OD615, pilot screen of yeast lifespan reduction project, restrictive growth control (AID 706;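 active means growth inhibition above a set limit, 3 SD over mean compound inhibition, in both replicates, cut at about 43% in these data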;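 further: modified DeaD lifespan yeast strain shifted to restrictive glucose medium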). The following applies: OD615, 48 h, at 10 µM, stronger effect = higher value.
Assay [11] can be described thus: viability gain of MRP-1-high H69AR cells under doxorubicin, pilot screen, MRP-1 activator project, CellTiter-Glo, duplicate (AID 807;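 active means viability increase at or above a cutoff of the median across tested compounds plus 3 SD, cut at about 8.5% in these data, passing the limit was not always enough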;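 further: compound pretreatment 18-22 h then 72 h combined with doxorubicin; 0% = doxorubicin alone and 100% = vehicle without doxorubicin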). The following applies: H69AR viability with doxorubicin, CellTiter-Glo luminescence; at 10 µM; stronger effect = higher value.
The nature of assay [12]: growth suppression of beta-catenin knockout HCT116, pilot screen, human colon tumor cells (AID 823).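 Further: 0% = wells killed by 20 µM Hyamine and 100% = untreated DMSO cell wells.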 The following applies: CellTiter-Glo, 60 h, at 10 µM, stronger effect = lower value.
A short description of assay [13]: growth suppression of PTEN-deleted HCT116, pilot screen, cell-based, HCT116 clonal line, CellTiter-Glo (AID 824;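 active means viability at or below 27.92% in each of two runs, the all-compound median minus 4 SD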;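 further: 0% = 20 µM Hyamine control and 100% = vehicle cell control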). The following applies: 60 h, at 10 µM, stronger effect = lower value.
Assay [14] is described as follows: inhibitors of the yeast RAM network, pilot screen, dse1pr::URA3 reporter, 5-FOA selection (AID 869;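 active means inhibition over a set limit, the all-compound mean plus 3 SD, in both replicate runs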;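 further: 0% = DMSO wells with no growth and 100% = 10 µM 1-NA-PP1 with full growth; RAM network block rescues cells from 5-FOA so hits raise OD615 growth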). The following applies: S. cerevisiae dse1pr::URA3 5-FOA growth, OD615, 2 d; at 10 µM; stronger effect = higher value; strain carries analog-sensitive mutant Cbk1 kinase.
The nature of assay [15]: RAM signaling pathway blockade in yeast – S. cerevisiae, Pdr1DBD-CYC8 efflux-inhibited sensitized strain, primary screen (AID 1298;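 active means RAM network inhibition above 8.4% in each of two replicates, 3 SD over the compound average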;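 further: 0% = DMSO untreated cells without growth and 100% = 10 µM 1-NA-PP1 full growth; higher means more yeast growth rescued from 5-FOA killing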). The following applies: S. cerevisiae cbk1-as DSE1-URA3 strain, 5-FOA growth OD615, 2 d; at 50 µM; stronger effect = higher value.
The mark [16] stands for this setting: H69AR cells + 2 uM doxorubicin, measured here: viability with 2 uM doxorubicin, stronger effect = lower value.
Setting [17] is: H69AR cells, compound alone cytotoxicity.

SMILES strings stand for the structures. Records with an inconclusive call do not appear. Active and inactive are the calls of the source.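 How the source made its calls, unless noted: active means cell viability at or below a set limit in both duplicate runs, the limit being the all-compound median minus 4 SD (cut at about 23% in these data, passing the limit was not always enough); inconclusive means no clear call, values can overlap the other calls; inactive means the rest.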

The viability is a read-out of living cells in per cent, often relative to untreated cells. What is called inhibition is the drop in the measured response relative to a control, in per cent. `Cc1nc2sc(C(c3cccs3)N3CC(C)CC(C)C3)c(O)n2n1` (stereo not given): the viability in assay [1] is 89.5%; in assay [3], 89.5% (inactive); in [4] it was 108% (inactive); in assay [5], 95.2% (inactive); in [6] (setting [16]), 93.8%; in assay [6] (setting [17]), 95.2%. Moreover, the viability in assay [12] is 107% (inactive); in assay [13], 95.2% (inactive). Moreover, the Her2 level in assay [2] was 92% (inactive). Further, in assay [6] (H69AR cells + 2 uM doxorubicin), the differential viability (reversal) is 1.38% (inactive). The inhibition in assay [7] is -0.27% (inactive); in [8], 8.85% (inactive); in [14], 1.53% (inactive). Moreover, the figures for the growth inhibition in assay [9] and in assay [10] were -11.2% (inactive) and -10.1% (inactive), respectively. Besides, the viability increase in [11] was -2.1% (inactive). For the same compound, in assay [15], the RAM network inhibition is 5.64% (inactive).

For the compound `Cc1cccc(OCCNC(=O)c2ncn[nH]2)c1`, the viability is 100% in assay [1]; 100% (inactive) in assay [3]; 92.5% (inactive) in assay [4]; 91.9% (inactive) in [5]; 88.5% in assay [6] (setting [16]); 91.9% in [6] (setting [17]). Moreover, the viability in assay [12] was 94.2% (inactive); in [13] it was 99.7% (inactive). For the same compound, the Her2 level in [2] was 108% (inactive). In addition, the differential viability (reversal) in assay [6] (H69AR cells + 2 uM doxorubicin) was 3.36% (inactive). The inhibition in [7] was 0% (inactive); in [8], -5.17% (inactive); in assay [14], 1.01% (inactive). For the same compound, the growth inhibition in [9] is -12.5% (inactive); in assay [10], -4.79% (inactive). Besides, the viability increase in assay [11] is 0.64% (inactive). In addition, in assay [15], the RAM network inhibition is -0.32% (inactive).

In the case of `O=C(c1cccc(F)c1)N1CCc2ccccc21`, the viability in assay [1] is 96.5%; in [3] it was 96.5% (inactive); in assay [4], 91.2% (inactive); in assay [5], 98.9% (inactive); in [6] (setting [16]), 95.6%; in assay [6] (setting [17]), 98.9%. For the same compound, the viability in assay [12] was 86.3% (inactive); in assay [13], 96% (inactive). Also, the Her2 level in assay [2] was 80% (inactive). Further, the differential viability (reversal) in [6] (H69AR cells + 2 uM doxorubicin) is 3.25% (inactive). Further, the inhibition in assay [7] is -5.14% (inactive); in [8], 0.98% (inactive); in assay [14], 0.88% (inactive). The growth inhibition in [9] is -19.5% (inactive); in [10], -20.4% (inactive). For the same compound, the viability increase in assay [11] is -5.03% (inactive). In addition, in [15], the RAM network inhibition is 2.7% (inactive).

Take `Clc1ccc(SCCCCn2ccnc2)cc1`: the viability in [1] is 90.5%; in assay [3] it was 90.5% (inactive); in [4], 102% (inactive); in assay [5] it was 99.2% (inactive); in assay [6] (setting [16]), 88.3%; in assay [6] (setting [17]), 99.2%. The viability was 64.8% (inactive) in [12] and 65.7% (inactive) in assay [13]. Besides, the Her2 level in [2] is 113% (inactive). Also, the differential viability (reversal) in assay [6] (H69AR cells + 2 uM doxorubicin) is 10.9% (inactive). Further, the inhibition in assay [7] was 1.22% (inactive); in assay [8], -1% (inactive); in assay [14] it was 0.96% (inactive). The growth inhibition in [9] is 1.02% (inactive); in assay [10] it was -14.2% (inactive). Moreover, the viability increase in assay [11] was 0.79% (inactive). Further, the RAM network inhibition in assay [15] was -0.38% (inactive).

Turning to `Cc1n[nH]c(C)c1N1C(=O)c2cccc3cc(Br)cc(c23)C1=O`, the viability in [1] was 74.5%; in [3], 74.5% (inactive); in assay [4], 85.5% (inactive); in [5], 81.1% (inactive); in assay [6] (setting [16]), 82.4%; in [6] (setting [17]), 81.1%. Further, the viability in assay [12] was 107% (inactive); in [13], 101% (inactive). The Her2 level in assay [2] is 79% (inactive). Further, the differential viability (reversal) in assay [6] (H69AR cells + 2 uM doxorubicin) is -1.29% (inactive). For the same compound, the results for the inhibition in [7], in assay [8] and in assay [14] were 0.26% (inactive), -4% (inactive) and 3.01% (inactive), respectively. Moreover, the figures for the growth inhibition in [9] and in assay [10] were -11.5% (inactive) and -11.6% (inactive), respectively. In assay [11], the viability increase was -2.41% (inactive). For the same compound, the RAM network inhibition in assay [15] is 4.68% (inactive).
